Experiment in all cases: NCI-60 one-dose screen, 48 h (100 = growth as untreated, 0 = no growth, -100 = all killed)
Settings in all cases: 10 µM unless noted

Experiment [1] relates to SK-MEL-2 melanoma.
Experiment [2] has as its system EKVX NSCLC.
In experiment [3] the test system is UO-31 renal.
Experiment [4] relates to TK-10 renal.
The subject of experiment [5] is ACHN renal.
Experiment [6] relates to CAKI-1 renal.
Experiment [7] deals with A498 renal.
Experiment [8] concerns CCRF-CEM leukemia.
Experiment [9] has as its system MOLT-4 leukemia.
Experiment [10] has as its system SN12C renal.

The values that follow come from PubChem BioAssay (NCI).

Where “and” joins values, the source holds several entries; their conditions need not be identical. Equal values may be shown once. The panel holds about 83,000 compounds, 20% with a hit somewhere; the sample as a whole holds those more often.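 The test compound was applied at a single concentration to cells in 96-well plates for 48 hours, and percent growth was recorded.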 Some compounds were tested as several samples or in several runs, with calls that do not always agree. Calls of active or inactive are those of the source. Rule for the calls: active = growth percent below 10; inactive = the rest.

`OC(c1cc(-c2ccc(C(F)(F)F)cc2)nc(C(F)(F)F)c1)C1CCCCN1` (configuration not stated): the growth in [1] was -61% (active) and 21.8% (inactive); in [2] it was 27.2% (inactive) and 3.74% (active) and 67.6% (inactive); in experiment [3], 15.4% (inactive) and -59.3% (active) and 30.6% (inactive); in [4], -57.8% (active) and -14.4% (active) and 50.3% (inactive); in [5], -24% (active) and 0.945% (active) and 24.3% (inactive); in experiment [6], -7.29% (active) and -52.3% (active) and 45.9% (inactive). For the same compound, the growth is 28% (inactive) and -60.5% (active) and 46.4% (inactive) in experiment [7]; 0.247% (active) and -56.8% (active) and 17% (inactive) in experiment [8]; -21.7% (active) and -2.33% (active) in experiment [9].
`COc1ccc2nc3cc(Cl)ccc3c(NCCCCCN3CCCCC3)c2c1`: the growth was -71.8% (active) in experiment [1]; 10.3% (inactive) in [10]; -40.6% (active) in experiment [3]; -9.41% (active) in [4]; -67.7% (active) in [5]; -50.3% (active) in experiment [6]. In addition, the values for the growth in experiment [7], in experiment [8] and in experiment [9] were 19.7% (inactive), -27.6% (active) and -19.5% (active), respectively.
As to `COc1cc(-c2ccc(-[n+]3nc(-c4ccc([N+](=O)[O-])cc4)nn3-c3ccc([N+](=O)[O-])cc3)c(OC)c2)ccc1-[n+]1nc(-c2ccc([N+](=O)[O-])cc2)nn1-c1ccc([N+](=O)[O-])cc1`, the growth was 1.62% (active) in experiment [1]; 2.95% (active) in [10]; 6.95% (active) in experiment [3]; -9.35% (active) in [4]; 9.61% (active) in [5]; -9.54% (active) in [6]. For the same compound, the values for the growth in experiment [7], in experiment [8] and in [9] were -22.2% (active), 12.7% (inactive) and 17.9% (inactive), respectively.
Consider `O=C1C=CC(=O)N1c1cc(Cl)c(Cl)cc1Cl`, for which the growth was 87.2% (inactive) in [1]; 104% (inactive) in [10]; 76.7% (inactive) in [3]; 106% (inactive) in [4]; 96% (inactive) in [5]; 103% (inactive) in experiment [6]. Besides, the results for the growth in [7], in experiment [8] and in experiment [9] were 105% (inactive), 37.5% (inactive) and 95.5% (inactive), respectively.
Consider `CCCCCCCCCCCC[n+]1ccc(CCCCCCCCC)cc1`, for which the growth in experiment [1] was -48.1% (active); in experiment [10], -70.9% (active); in experiment [3] it was -19.4% (active); in [4], -31.4% (active); in experiment [5], -80.7% (active); in [6] it was 23.4% (inactive). For the same compound, the growth in experiment [7] was -25.4% (active); in [8] it was -34.9% (active); in experiment [9], -44.7% (active).
`O=C1C=CC(=O)N1C1CCCCCCCCCCC1`: the growth was 84.2% (inactive) in experiment [1]; 82.9% (inactive) in [10]; 60.4% (inactive) in [3]; 71.5% (inactive) in experiment [4]; 50.1% (inactive) in experiment [5]; 43.5% (inactive) in [6]. For the same compound, the growth in [7] was 113% (inactive); in experiment [8], -11% (active); in [9], 6.51% (active).
With `CCCCCCCCCCCCCCCCSC(=NCC)NCC`, the growth in experiment [1] was -21.6% (active); in experiment [10], 18.6% (inactive); in experiment [3], -13.2% (active); in experiment [4], 50.7% (inactive); in experiment [5], -21.6% (active); in experiment [6], -25.9% (active). The growth was 67.4% (inactive) in experiment [7], -48.9% (active) in experiment [8] and -47.7% (active) in experiment [9].
Regarding `c1ccc(-c2cccc(-c3ccccn3)n2)nc1`, the growth was 16.6% (inactive) in experiment [1]; 15.8% (inactive) in experiment [2]; 9.63% (active) in [3]; 32.9% (inactive) in experiment [4]; 14% (inactive) in experiment [5]; 44.2% (inactive) in experiment [7]. Besides, the values for the growth in experiment [8] and in experiment [9] were 5.02% (active) and 3.3% (active), respectively.
With `CCCc1cc(=O)oc2c3c(c4c(c12)OC(C)(C)CC4)OC(C)[C@H](C)[C@@H]3O` (some centres not stated), the growth in experiment [1] was 13.6% (inactive); in [2], 90% (inactive); in [3], 34.9% (inactive); in [4], 139% (inactive); in experiment [5] it was 66.1% (inactive); in [6], 104% (inactive). The growth is 63% (inactive) in experiment [7], 84.8% (inactive) in [8] and 54.9% (inactive) in [9].
With `Oc1ccccc1N=Cc1ccccc1`, the growth in experiment [1] is 82.4% (inactive); in experiment [10], 81.7% (inactive); in [3], 67.4% (inactive); in experiment [4] it was 122% (inactive); in experiment [5], 85.1% (inactive); in experiment [6], 97.7% (inactive). In addition, the figures for the growth in experiment [7], in experiment [8] and in experiment [9] were 97.7% (inactive), 86.6% (inactive) and 81.2% (inactive), respectively.
With `C1=C(c2ccccc2)c2ccccc2C1`, the growth in experiment [1] was 94.4% (inactive); in [2] it was 90.5% (inactive); in [3] it was 68.8% (inactive); in experiment [4], 119% (inactive); in [5], 81.7% (inactive); in experiment [6] it was 76.4% (inactive). Further, the growth was 68.5% (inactive) in experiment [7] and 92.4% (inactive) in experiment [9].
For `CC/C(=C(/CC)c1ccc(O)cc1)c1ccc(O)cc1`, the growth in experiment [1] was 54.6% (inactive); in experiment [2], 64.7% (inactive); in experiment [3], 73.2% (inactive); in experiment [5], 67.8% (inactive); in [6], 45.8% (inactive); in experiment [7], 81.4% (inactive). Further, the growth in experiment [8] is 48.8% (inactive); in [9], 39.9% (inactive).
Regarding `CN(Cc1ccccc1)c1ccc(SC#N)cc1`, the growth in experiment [1] is 98.4% (inactive); in experiment [10], 103% (inactive); in experiment [3], 37.7% (inactive); in [4] it was 95.8% (inactive); in experiment [5] it was 78.8% (inactive); in experiment [6], 98.9% (inactive). Moreover, the growth in [7] was 93% (inactive); in experiment [8], 10.8% (inactive); in [9] it was 55.4% (inactive).
With `CC(C)(C)c1ccc(O)c(Br)c1`, the growth in experiment [1] is 126% (inactive); in experiment [10], 94.6% (inactive); in experiment [3], 86.5% (inactive); in experiment [4], 111% (inactive); in [5], 104% (inactive); in experiment [6], 96.4% (inactive). Further, the growth in experiment [7] is 73.4% (inactive); in [8] it was 7.22% (active); in experiment [9], 112% (inactive).
On to `O=[N+]([O-])/C(=C/c1ccccc1)c1ccccc1`, for which the growth is 107% (inactive) in experiment [1]; 103% (inactive) in experiment [10]; 84.4% (inactive) in [3]; 89.5% (inactive) in [4]; 101% (inactive) in experiment [5]; 106% (inactive) in experiment [6]. Besides, the growth is 107% (inactive) in [7], 97.5% (inactive) in experiment [8] and 99% (inactive) in experiment [9].
